Screening data (PubChem)
In the library only some 6.1% were active in any assay of this set; here they are far more common.
D1 antagonist – Antagonist of Human D 1 Dopamine Receptor: qHTS; D(1A) dopamine receptor (Homo sapiens), P21728; HEK293 TREx D1 cells, calcium flux, dopamine EC80; hits give low values; activity change, negative = inhibition, % at 10 µM; 3.2% of 360,000 active; AID 504652, 2011; in the data active = activity change below about -30%
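Inducible Hek293 Trex D1 cells (tetracycline, overnight, 30 C). Calcium dye 30–90 min RT. Antagonist mode: EC80 dopamine added after 180 s compound read.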
DRD3 antagonist – qHTS of D3 Dopamine Receptor Antagonist: qHTS | max response, negative = inhibition, % | D3R cells, DiscoveRx beta-arrestin luminescence, antagonist mode; hits give low values | 2.5% of 360,000 active | D(3) dopamine receptor (Homo sapiens), P35462; in the data active = max response below about -50%
Target sequence (P35462 whole entry, looked up): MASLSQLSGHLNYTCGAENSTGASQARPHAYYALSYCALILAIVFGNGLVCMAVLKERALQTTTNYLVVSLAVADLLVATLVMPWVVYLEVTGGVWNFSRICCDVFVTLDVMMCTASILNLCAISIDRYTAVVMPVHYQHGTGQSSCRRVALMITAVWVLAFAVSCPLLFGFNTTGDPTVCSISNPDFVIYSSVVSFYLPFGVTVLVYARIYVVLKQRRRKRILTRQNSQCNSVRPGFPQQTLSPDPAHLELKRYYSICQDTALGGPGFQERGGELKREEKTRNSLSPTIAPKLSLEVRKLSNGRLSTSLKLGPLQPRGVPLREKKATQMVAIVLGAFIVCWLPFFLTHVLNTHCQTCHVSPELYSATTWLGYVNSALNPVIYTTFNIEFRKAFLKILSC
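Cells plated overnight at 1500 cells/well, then exposed to library compounds with dopamine controls for 90 minutes at 37 degrees C. DiscoveRx reagent added for 30–60 minutes at room temperature; luminescence read, quantitative HTS format.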
D1 potentiator – Potentiators of Human D1 Dopamine Receptor: qHTS; D(1A) dopamine receptor (Homo sapiens), P21728; HEK293 TREx D1 cells, calcium flux, dopamine EC20 potentiation; potentiation, % at 10 µM; 0.036% of 360,000 active; AID 504651, 2011; in the data active = potentiation above about 30%
ERG-DNA inh – qHTS for Small Molecule Inhibitors of the ERG Ets/DNA interaction; Transcriptional regulator ERG (Homo sapiens), P11308; fluorescence polarization, His-ERG Ets domain / labelled DNA; Potency, µM (top dose mostly 76.9 µM), usual class: inhibitors; 0.028% of 370,000 active; AID 624246, 2012; active = well fitted inhibition curve with a large enough effect in the polarisation, with a control signal flat; the % refers to the polarisation;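 also: polarization taken with two DNA probes labelled with fluorescein and Texas red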
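His-tagged ERG Ets domain (1 uM in the protein solution; 300mM KCl, 50mM Tris-HCl, 1mM EDTA, 1mM DTT, pH 7.5) received compound, then a probe mix of 5 nM fluorescein-DNA and 100nM Texas-615-DNA. Fluorescence polarization was read for both dyes.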
DRD3 agonist – qHTS of D3 Dopamine Receptor Agonist: qHTS | D3R DiscoveRx beta-arrestin cells, luminescence, 90 min | max activation, % | 0.58% of 410,000 active; in the data active = max activation above about 30%
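Agonist mode: compounds and dopamine controls were applied to plated cells for 90 min at 37 degrees C after an overnight attachment at 1500 cells/well. Luminescent read-out followed 30 - 60 minutes at room temperature with DiscoveRx detection reagent.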
D1 ag – Allosteric Agonists of the Human D1 Dopamine Receptor: qHTS. AID 504660, 2011. HEK293 T-REx D1 cells, calcium flux, agonist mode. activation, % at 2 µM. 1% of 360,000 active. D(1A) dopamine receptor (Homo sapiens), P21728; in the data active = activation above about 30%
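Tetracycline-induced HEK293 TREx D1 cells, force-coupled to calcium signalling, were dye-loaded with a no-wash calcium kit. Compound was pin-added after a 10 s baseline. Fluorescence was read kinetically at 1 cycle/s for 180 s, with calcium rises flagged as agonism.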
Numbers stand for hits; n = inactive; u = inconclusive; x = no result shown.

SMILES	D1 antagonist	DRD3 antagonist	D1 potentiator	ERG-DNA inh	DRD3 agonist	D1 ag
CC(CCc1ccc(O)cc1)NCCC(c1ccccc1)c1ccccc1 (stereo not drawn)	n	u	n	n	n	87
CCc1ccc(NC(=O)c2ccc(F)c(S(=O)(=O)N3CCN(c4ccc(OC)cc4)CC3)c2)cc1	-45	x	n	n	n	n
COc1ccccc1-c1cnc2c(c1)C(=O)N([C@@H](C)CO)C[C@@H](C)[C@@H](CN(C)C(C)=O)O2	x	n	x	x	n	x
CCC(Oc1ccccc1)C(=O)NC1CCSC1=O (stereo not drawn)	n	n	n	n	n	n
O=C(Nc1ccccc1F)c1ccc(CN2CCN(c3ccccc3)CC2)cc1	n	-54	n	n	n	n
O=C(CCc1ccccc1)NC(NC(=S)Nc1cccc(Cl)c1)C(Cl)(Cl)Cl (stereo not drawn)	n	n	n	x	n	n
CCN(CCCNC(=O)c1nn(-c2ccc(C)cc2)c(=O)c2c1c1ccccc1n2C)c1ccccc1	n	x	n	n	n	n
COc1ccc(C(=O)C(OC(=O)c2ccc(C)c(NC(C)=O)c2)c2ccccc2)cc1 (stereo not drawn)	n	n	n	n	n	n
COc1ccc(C(CCNCc2ccc(F)cc2)c2ccc(F)cc2)cc1 (stereo not drawn)	n	n	n	n	n	45.9
Cc1cc2c(NS(=O)(=O)c3ccc(F)cc3)cccc2nn1	n	n	n	n	n	n
CCc1cccc(NC(=O)COC(=O)c2c(-c3ccccc3)noc2C)c1	x	n	x	x	n	x
COc1ccc(OC)c(NC(=O)CCn2cccn2)c1	n	x	n	n	n	n
Cc1ccc(N2CCN(C(=O)c3cn(C)c4ccc(S(=O)(=O)N5CCCC5)cc4c3=O)CC2C)cc1 (stereo not drawn)	-82	x	n	n	n	n
O=C(COc1ccccc1[N+](=O)[O-])N1CCN(S(=O)(=O)c2ccccc2)CC1	-95	n	n	n	n	n
CC(C)CN(CC(C)C)S(=O)(=O)c1ccc(C(=O)Nc2sc3c(c2C(N)=O)CCN(C(C)C)C3)cc1	n	x	n	n	n	54
CC1=C(C#N)C(/C=N/OCc2ccc(Cl)cc2)CC(=O)N1 (stereo not drawn)	n	n	n	n	n	n
O=C(Nc1ccc(Cl)cc1)C1CCCN(C2=NS(=O)(=O)c3ccccc32)C1 (stereo not drawn)	n	n	n	x	n	n
NC(=O)NC(CC(=O)NCCCc1ccccc1)c1ccc(Cl)cc1 (stereo not drawn)	n	-55	n	n	n	n
Cc1cc(NC(=O)C(C)C)ncc1NC(=O)Cc1ccccc1	n	n	n	n	n	n
CN1Cc2c(N3CCOCC3)nc3sc(C(=O)c4ccc(Br)cc4)c(N)c3c2CC1(C)C	-49	-50	n	n	n	34
CC1CCN(C(=O)c2cc3c(=O)n(C)c4ccccc4c3s2)CC1	-31	x	n	n	n	n
COc1ccccc1N(CC(=O)NCC(C)C)S(=O)(=O)c1cccs1	n	n	n	n	n	n
Fc1cccc(Cc2c(-c3ccccc3)nc3c(Cl)cc(C(F)(F)F)cn23)c1	x	n	x	x	62.0	x
Cc1ccccc1OCCNc1cc(N2CCCCC2)ccc1[N+](=O)[O-]	n	n	n	n	n	n
CCOC(=O)C(c1ccccc1)C(Nc1cc(C(F)(F)F)cc(C(F)(F)F)c1)c1ccccn1 (stereo not drawn)	n	n	n	n	38	n
CCOc1ccc(NC(=O)CN(C)C(=O)CCc2nc3ccccc3c(=O)[nH]2)cc1OCC	x	n	x	x	n	x
CCOc1ccccc1NC(=O)C(=O)/C=C(\O)c1cc(OC)ccc1OC	n	-52.8	n	n	n	n
COc1ccc(CN2CCOCCOCCOCCOCCOCC2)cc1	n	n	n	n	n	n
CC(=O)O[C@@H]1[C@@H](O)[C@@H](O)[C@H](Oc2c(-c3ccc(O)cc3)oc3c(CC=C(C)C)c(O)cc(O)c3c2=O)O[C@H]1C	x	n	x	n	n	x
CCC1Nc2ncnc(N3CCN(c4ccccn4)CC3)c2N(Cc2ccc(Br)cc2)C1=O (stereo not drawn)	x	-142	x	n	n	x
